# In all, about 310,000 compounds went through this assay and about 14,000 (4.5%) showed an effect of 50% or more. The effect is printed as a negative number. Only a selection was taken, and strong results are over-represented in it overall.
# Target: human ether-à-go-go-related gene (hERG) potassium channel (human, UniProt Q12809)
# Experiment: primary screen, population patch clamp on CHO cells stably expressing hERG; higher = less effect of the substance
# 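Also: peak tail current of the secondary pulse compared with the same well before compound.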
# Chain of human ether-à-go-go-related gene (hERG) potassium channel (Q12809 whole entry, looked up): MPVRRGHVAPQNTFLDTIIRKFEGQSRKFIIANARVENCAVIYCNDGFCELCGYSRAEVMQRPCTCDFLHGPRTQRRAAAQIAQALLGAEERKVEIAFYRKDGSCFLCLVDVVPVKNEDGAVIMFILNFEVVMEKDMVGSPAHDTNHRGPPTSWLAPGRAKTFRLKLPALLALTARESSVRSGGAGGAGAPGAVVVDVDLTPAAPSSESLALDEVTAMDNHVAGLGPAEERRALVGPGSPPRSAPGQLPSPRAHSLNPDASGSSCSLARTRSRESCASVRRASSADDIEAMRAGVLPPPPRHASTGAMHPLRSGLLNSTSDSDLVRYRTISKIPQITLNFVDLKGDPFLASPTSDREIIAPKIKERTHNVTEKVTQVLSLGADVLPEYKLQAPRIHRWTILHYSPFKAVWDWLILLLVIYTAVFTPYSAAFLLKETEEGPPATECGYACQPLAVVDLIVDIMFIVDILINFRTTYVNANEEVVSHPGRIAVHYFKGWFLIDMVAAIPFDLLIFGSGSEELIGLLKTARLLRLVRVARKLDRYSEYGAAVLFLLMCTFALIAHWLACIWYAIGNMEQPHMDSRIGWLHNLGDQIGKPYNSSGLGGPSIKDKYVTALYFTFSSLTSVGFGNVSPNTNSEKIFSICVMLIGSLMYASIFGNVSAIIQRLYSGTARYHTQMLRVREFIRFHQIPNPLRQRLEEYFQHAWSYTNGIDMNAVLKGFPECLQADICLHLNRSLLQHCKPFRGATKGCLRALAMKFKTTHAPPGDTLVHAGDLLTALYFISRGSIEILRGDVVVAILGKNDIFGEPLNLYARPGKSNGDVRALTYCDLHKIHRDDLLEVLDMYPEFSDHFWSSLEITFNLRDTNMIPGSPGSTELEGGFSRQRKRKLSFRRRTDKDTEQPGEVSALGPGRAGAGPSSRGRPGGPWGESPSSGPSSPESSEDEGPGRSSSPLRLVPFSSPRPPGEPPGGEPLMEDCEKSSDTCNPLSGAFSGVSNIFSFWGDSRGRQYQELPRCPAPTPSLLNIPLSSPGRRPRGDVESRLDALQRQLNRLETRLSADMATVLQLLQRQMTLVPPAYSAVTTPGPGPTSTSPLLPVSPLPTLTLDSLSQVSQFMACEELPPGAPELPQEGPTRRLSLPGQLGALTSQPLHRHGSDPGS
row,Compound,"hERG current change (%, negative = inhibition) at 10uM [%]"
1,CCCCNC(=O)N(O)C1N(/N=C/c2ccccc2F)C(=S)SC1(C)C (stereo not shown),16.5
2,N=c1c(C(=O)NC2CCCCC2)cc2c(=O)n3ccccc3nc2n1Cc1cccnc1,-73.3
3,COc1cccc(C(=O)NC2CC3CCCC(C2)N3S(=O)(=O)c2ccccc2)c1 (stereo not shown),-75.8
4,Cn1cc(Br)c(C(=O)Nc2sc3c(c2C(N)=O)CCC3)n1,18.4
5,O=C(NCc1cccs1)C1CCC(CNS(=O)(=O)c2ccccc2)CC1 (stereo not shown),-2.7
6,COc1ccc(-n2c(C)cc(/C=C3/SC(=S)N(C)C3=O)c2C)cc1,20.7
7,Cc1c2cnn(CC(=O)N3CCC4(CC3)OCCO4)c(=O)c2c(C)n1Cc1ccccc1,-0.415
8,COc1ccc(C(=O)c2c3ccc(C(F)(F)F)cc3[n+]([O-])n2CCC[NH3+])cc1.[Cl-],-73.3
9,CSc1ccc(C(=O)C2CCCN(C(=O)c3nn(C)c(=O)c4ccccc34)C2)cc1 (stereo not shown),-64.9
10,CCn1cc(CN2CCN(CCc3ccccc3)C(CCO)C2)c(C)n1 (stereo not shown),-31
11,COc1cccc(CN2CCN(Cc3nc4c(s3)CCCC4)CC2CCO)c1 (stereo not shown),-48.5
12,O=C(O)c1nn(CC(=O)N2CCN(c3ccccc3)CC2)c(=O)c2ccccc12,8.36
13,COc1ccccc1-c1csc(NC(=O)c2cc(-c3cccs3)nc3ccccc23)n1,8.88
14,COc1cc(/C=C2/SC(=S)NC2=O)ccc1OS(=O)(=O)c1ccc(C)cc1,39.8
15,Cc1cc(C)c(C)c(S(=O)(=O)NCc2ccc(C(=O)N3CCOCC3)cc2)c1C,-4.97
16,CCOC(=O)C1(Cc2ccccc2C(F)(F)F)CCN(C(C)CCn2cccn2)CC1 (stereo not shown),-65.6
17,CS(=O)(=O)N1CCN(C2CCN(Cc3ccccc3)CC2)CC1,-1.48
18,CCOC(=O)C(=CNc1ccc2c(c1)nnn2-c1ccc(Cl)cc1)C(=O)OCC,-5.02
19,Cc1occc1-c1nnc(SCC(N)=O)n1Cc1ccccc1,3.5
20,CCOC(=O)c1c(C)n(-c2ccccc2)c2ccc(O)c(CN(C)C)c12.Cl,-30.7
21,COc1ccc(C(CNC(=O)C(CCSC)NC(=O)c2ccccc2Cl)N2CCCC2)cc1 (stereo not shown),-34.9
22,CN(C(=O)CSc1nnc(C2CC2)n1C1CC1)C1(C#N)CCCCC1,-5.85

row,Compound,"hERG current change (%, negative = inhibition) at 10uM [%]"
1,CCOc1cccc(CN2CCCC(C(=O)c3cc(Cl)ccc3OC)C2)c1O (stereo not shown),-64.3
2,O=C(NC1CCCCCC1)C1c2ccccc2C(=O)N1Cc1cccnc1 (stereo not shown),-3.16
3,Cc1ccc(OCCCCN2CCc3ccccc3C2)c(C)c1.Cl,-34.1
4,CC1CCCC(C)N1CCCNC(=O)c1csc2c1CCCCC2 (stereo not shown),-49.3
5,COc1ccc(-c2cc(=O)oc3cc(OCC(=O)N4C[C@H]5C[C@@H](C4)c4cccc(=O)n4C5)ccc23)cc1,-53.5
6,O=C(/C=C/c1ccccc1[N+](=O)[O-])NNC(=O)c1ccncc1,-7.86
7,COc1ccc(OC)c(NC(=O)CCN2CCN(c3ccccc3F)CC2)c1,-22.1
8,O=C(NCCc1ccc(Cl)cc1)C1=CC=CN2CCS(=O)(=O)N=C12,-9.31
9,CC1(C)CC(=O)C2=C(C1)N(c1cccnc1)C(N)=C(C#N)C2c1cccs1 (stereo not shown),-5.86
10,CSc1nc(C)cc(C)c1S(=O)(=O)c1ccccc1C,7.41
11,CCn1cnc2cc(NCc3nc4ccccc4n3Cc3ccccc3)ccc21,-65.6
12,O=C(CCc1nnc(CCCCc2ccccc2)o1)N1CCN(CCO)CC1,-0.0459
13,O=C(Nn1c(-c2ccccc2)nc2ccccc2c1=O)c1ccc([N+](=O)[O-])cc1,-15.4
14,O=C(COc1ccccc1[N+](=O)[O-])N1CCC(Cc2ccccc2)CC1,-16.1
15,CCN(CC)CC(=O)Nc1ccc(-c2nc3cc(NC(=O)CN(CC)CC)ccc3o2)cc1,-18.1
16,COc1ccc(C)cc1NC(=O)C(Sc1nncn1C)c1ccccc1 (stereo not shown),-3.91
17,C/C=C/c1ccc(OCC(=O)Nc2ccncc2)c(OC)c1,-14.9
18,COc1ccc(F)cc1C(=O)C1CCCN(Cc2cccn2-c2cccnc2)C1 (stereo not shown),-47
19,Cc1ccc(-c2nn(-c3cccc(F)c3)cc2CNCc2cccnc2)o1,-51.6
20,COc1ccc(CNC(=S)Nc2ccc(OC)cc2)cc1,3.09
21,Cn1c2ccccc2c2cnn(CC(=O)N3CCC4(CC3)OCCO4)c(=O)c21,-22.2
22,Cc1ccc2c(c1)N(C(=O)CCC(=O)NC1CCN(Cc3ccccc3)CC1)CC(C)O2 (stereo not shown),-67.1

row,Compound,"hERG current change (%, negative = inhibition) at 10uM [%]"
1,Cc1cc(SCC(=O)OCC(=O)N2CCN(C(=O)c3ccco3)CC2)c(C)cc1Br,-50.2
2,COc1ccc(COC(=O)C2CCN(S(=O)(=O)c3ccc(Cl)cc3)CC2)cc1,30
3,N/C(=N\OC(=O)CCCOc1ccccc1)c1ccccc1,7.28
4,O=C(Nc1cccc2ncccc12)c1ccccc1Cl,18.6
5,Cn1cc(S(=O)(=O)N2CCCC2)cc1C(=O)NCCc1ccccc1,-2.66
6,COc1ccc(NS(=O)(=O)c2cc3c4c(c2)C(C)C(=O)N4CCC3)cc1 (stereo not shown),10.3
7,Cc1cc(C)cc(NC(=S)NCCCO)c1,-0.803
8,CN1CCN(CP(=O)(N2CCOCC2)N2CCOCC2)CC1,1.13
9,CCN(CC)Cc1c(C(=O)N/N=C/c2c(Cl)cccc2Cl)nnn1-c1nonc1N,11.8
10,Cc1ccc(S(=O)(=O)N2CCN(CC(=O)N/N=C/c3ccccc3OCC(=O)O)CC2)cc1,10.5
11,O=C(N/C(=C\c1cccc([N+](=O)[O-])c1)C(=O)N1CCOCC1)c1ccc([N+](=O)[O-])cc1,12.5
12,Fc1ccccc1Nc1nc2ccccc2n2nnnc12,7.8
13,CCOC(=O)C1(CCOC)CCN(Cc2ccccc2-c2ccco2)CC1,-22.4
14,O=C([O-])C(CCCCNS(=O)(=O)c1ccc(F)cc1)NS(=O)(=O)c1ccc(F)cc1.[K+] (stereo not shown),20.3
15,Cc1cccc(N(CC(=O)N/N=C/c2ccc(OCC(=O)NCc3ccco3)cc2)S(C)(=O)=O)c1C,4.14
16,CCn1c(=O)c2c(nc3n2CCCN3CCc2ccccc2)n(C)c1=O,-21.2
17,CCCCCC(=O)N1CCN(CCN=CC2=C(O)CC(c3ccco3)CC2=O)CC1 (stereo not shown),-76.2
18,Cn1c(=O)c2c(nc(-n3ccnc3)n2Cc2ccc([N+](=O)[O-])cc2)n(C)c1=O,-43.7
19,O=C(NCC1CCCO1)c1ccc(-c2cccc(C(F)(F)F)c2)o1 (stereo not shown),-16.2
20,COc1ccc(/C=C/C(=O)NCCCc2ccccc2)cc1,-46.8
21,O=C(N/C(=C/C=C\c1ccccc1)C(=O)N1CCOCC1)c1ccc(Br)cc1,-64.1
22,CCOc1c2ccc(C(=O)NCc3ccc4c(c3)OCO4)cc2nn1C,17.6

row,Compound,"hERG current change (%, negative = inhibition) at 10uM [%]"
1,CCOC(=O)c1c(C)n(CC(O)CN(C)C)c2cc(Br)c(OC)cc12.Cl (stereo not shown),-51.5
2,Cn1nccc1C(=O)N1CCc2c([nH]c3ccccc23)C1c1ccc(F)cc1 (stereo not shown),-19.4
3,Cn1c(=O)c2cn(-c3ccc4c(c3)OCCO4)cc2n(C)c1=O,11.3
4,CCCN(c1ccc(C)cc1)c1nc(=O)c2cccnc2s1,-28
5,CCCCNC(=O)CCn1nc(-c2ccc(Cl)cc2)ccc1=O,-23.4
6,Cc1cc(/C=C2\C(=O)NC(=O)N(Cc3ccccc3Cl)C2=O)c(C)n1-c1ccc(C(=O)O)cc1,46
7,Cc1cc(C)c2sc(N(CCCN(C)C)C(=O)c3ccc(S(=O)(=O)N(C)Cc4ccccc4)cc3)nc2c1.Cl,-13.5
8,COc1ccc(CC2(CO)CCN(Cc3cnn(-c4ccc(F)cc4)c3)CC2)cc1,-76.4
9,O=C(NCCc1csc(-c2cccc(F)c2)n1)c1ccco1,-4.61
10,Cc1cc(C)n2nc(C(=O)OC(C)C(=O)c3ccccc3)nc2n1 (stereo not shown),17.9
11,O=C(NCc1nnc(SC/C=C/c2ccccc2)o1)c1ccco1,-5.97
12,CCC(=O)N1CCc2cc(S(=O)(=O)NC(C(=O)NCc3ccccc3)C(C)C)ccc21 (stereo not shown),13.2
13,COc1ccc(OCC(=O)Nc2ccc3c(c2)nc(CCn2ccccc2=O)n3C)cc1,-10.8
14,COc1ccc(C)cc1NC(=O)C(Sc1nnc2ccccn12)c1ccccc1 (stereo not shown),-67.7
15,CCC(C)N(C(=O)COC(=O)CNC(=O)c1ccccc1F)C1CCS(=O)(=O)C1 (stereo not shown),4.36
16,O=C1CC(N(Cc2cccs2)C(=O)Nc2ccccc2)C(=O)N1c1ccc(Cl)cc1 (stereo not shown),-22.6
17,O=S(=O)(c1ccc2c(c1)OCCO2)N1CCC(n2nnc3cc(C(F)(F)F)ccc32)CC1,-16.4
18,Cn1c(O)c(C=NC2C(=O)C3(C)CCC2C3(C)C)c(=O)n(C)c1=O (stereo not shown),-0.548
19,Cc1ccc(NC2=NCC(=O)N2Cc2ccc3c(c2)OCO3)c(C)c1,-1.91
